Results: PubChem BioAssay
“And” between values parts separate entries of the source, which are not always exact repeats. Equal entries are not always repeated. Some of the results follow. The source made the active and inactive calls. Rule as the data show it, unless noted: active = inhibition above about 30%; inactive = the rest.

Tests used:
[1] = molecular target: Nuclear receptor coactivator 3 (Homo sapiens) (UniProt Q9Y6Q9); experiment: SRC3 coactivator transcriptional activity inhibitors, confirmation, cell-based, luminescence, quadruplicate (AID 588792;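 active = mean inhibition over 43.08%, the solvent-only control mean plus 3 SD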;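 also: 0% = DMSO treated cells and 100% = gossypol at 36 µM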); conditions: HEK293 GAL4-SRC3 luciferase reporter, at 3.6 µM, stronger effect = higher value
Nuclear receptor coactivator 3 (Homo sapiens), sequence (Q9Y6Q9 whole entry, looked up, the tested form may be a part): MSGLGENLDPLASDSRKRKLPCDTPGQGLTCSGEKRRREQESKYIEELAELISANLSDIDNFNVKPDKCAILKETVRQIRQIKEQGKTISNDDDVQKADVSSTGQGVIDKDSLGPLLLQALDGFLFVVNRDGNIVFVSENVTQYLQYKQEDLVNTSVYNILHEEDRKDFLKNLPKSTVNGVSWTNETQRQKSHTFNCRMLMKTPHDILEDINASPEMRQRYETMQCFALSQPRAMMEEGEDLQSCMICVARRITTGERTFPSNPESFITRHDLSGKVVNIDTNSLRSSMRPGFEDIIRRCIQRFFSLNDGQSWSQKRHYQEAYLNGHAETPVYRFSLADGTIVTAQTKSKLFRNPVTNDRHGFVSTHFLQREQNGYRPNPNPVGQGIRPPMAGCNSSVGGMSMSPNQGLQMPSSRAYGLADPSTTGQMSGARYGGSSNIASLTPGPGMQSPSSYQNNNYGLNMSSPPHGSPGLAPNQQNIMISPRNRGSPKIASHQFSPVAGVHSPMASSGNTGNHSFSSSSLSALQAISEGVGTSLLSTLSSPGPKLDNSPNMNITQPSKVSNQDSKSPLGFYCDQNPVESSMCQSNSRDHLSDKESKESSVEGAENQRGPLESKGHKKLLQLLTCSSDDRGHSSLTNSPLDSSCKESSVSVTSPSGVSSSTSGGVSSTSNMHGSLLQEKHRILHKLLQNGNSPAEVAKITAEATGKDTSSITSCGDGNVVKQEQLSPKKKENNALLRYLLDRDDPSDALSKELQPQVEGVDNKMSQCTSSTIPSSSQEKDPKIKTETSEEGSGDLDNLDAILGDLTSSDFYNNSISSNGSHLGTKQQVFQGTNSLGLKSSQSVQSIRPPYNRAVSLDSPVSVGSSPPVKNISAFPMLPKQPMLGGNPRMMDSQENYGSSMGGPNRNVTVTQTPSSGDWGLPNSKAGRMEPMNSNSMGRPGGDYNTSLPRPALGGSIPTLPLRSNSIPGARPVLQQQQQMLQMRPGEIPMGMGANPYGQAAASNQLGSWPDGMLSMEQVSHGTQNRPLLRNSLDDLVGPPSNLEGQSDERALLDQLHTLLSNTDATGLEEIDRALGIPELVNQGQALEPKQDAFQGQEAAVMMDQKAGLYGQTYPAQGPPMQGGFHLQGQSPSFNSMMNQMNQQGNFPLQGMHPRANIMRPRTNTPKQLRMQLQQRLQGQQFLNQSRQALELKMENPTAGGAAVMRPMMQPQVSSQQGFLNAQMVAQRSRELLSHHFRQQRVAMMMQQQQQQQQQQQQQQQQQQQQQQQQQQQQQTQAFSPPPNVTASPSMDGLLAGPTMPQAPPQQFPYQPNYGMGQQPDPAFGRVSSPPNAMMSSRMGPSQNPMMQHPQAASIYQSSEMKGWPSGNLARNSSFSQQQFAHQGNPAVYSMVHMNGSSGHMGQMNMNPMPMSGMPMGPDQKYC

[2] = tested on: transactivating tegument protein VP16 (Human herpesvirus 1), Gal4-VP16 luciferase reporter; experiment: VP16 transactivation inhibitors, counter-screen for SRC3 inhibitor project, cell-based, luminescence, high throughput (AID 588794); conditions: mammalian cells, VP16-driven luciferase reporter luminescence; at 3.6 µM; stronger effect = higher value
[3] = molecular target: Nuclear receptor coactivator 1 (Homo sapiens) (UniProt Q15788); experiment: SRC1 coactivator transcriptional activity inhibitors, confirmation, cell-based, luminescence, quadruplicate (AID 588820;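 active = mean inhibition above 46.68%, the untreated control wells mean plus 3 SD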;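 also: 0% = DMSO wells and 100% = gossypol 36 µM treated wells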); conditions: HEK293 GAL4-SRC1 luciferase reporter, at 3.6 µM, stronger effect = higher value
Nuclear receptor coactivator 1 (Homo sapiens), sequence (Q15788 whole entry, looked up, the tested form may be a part): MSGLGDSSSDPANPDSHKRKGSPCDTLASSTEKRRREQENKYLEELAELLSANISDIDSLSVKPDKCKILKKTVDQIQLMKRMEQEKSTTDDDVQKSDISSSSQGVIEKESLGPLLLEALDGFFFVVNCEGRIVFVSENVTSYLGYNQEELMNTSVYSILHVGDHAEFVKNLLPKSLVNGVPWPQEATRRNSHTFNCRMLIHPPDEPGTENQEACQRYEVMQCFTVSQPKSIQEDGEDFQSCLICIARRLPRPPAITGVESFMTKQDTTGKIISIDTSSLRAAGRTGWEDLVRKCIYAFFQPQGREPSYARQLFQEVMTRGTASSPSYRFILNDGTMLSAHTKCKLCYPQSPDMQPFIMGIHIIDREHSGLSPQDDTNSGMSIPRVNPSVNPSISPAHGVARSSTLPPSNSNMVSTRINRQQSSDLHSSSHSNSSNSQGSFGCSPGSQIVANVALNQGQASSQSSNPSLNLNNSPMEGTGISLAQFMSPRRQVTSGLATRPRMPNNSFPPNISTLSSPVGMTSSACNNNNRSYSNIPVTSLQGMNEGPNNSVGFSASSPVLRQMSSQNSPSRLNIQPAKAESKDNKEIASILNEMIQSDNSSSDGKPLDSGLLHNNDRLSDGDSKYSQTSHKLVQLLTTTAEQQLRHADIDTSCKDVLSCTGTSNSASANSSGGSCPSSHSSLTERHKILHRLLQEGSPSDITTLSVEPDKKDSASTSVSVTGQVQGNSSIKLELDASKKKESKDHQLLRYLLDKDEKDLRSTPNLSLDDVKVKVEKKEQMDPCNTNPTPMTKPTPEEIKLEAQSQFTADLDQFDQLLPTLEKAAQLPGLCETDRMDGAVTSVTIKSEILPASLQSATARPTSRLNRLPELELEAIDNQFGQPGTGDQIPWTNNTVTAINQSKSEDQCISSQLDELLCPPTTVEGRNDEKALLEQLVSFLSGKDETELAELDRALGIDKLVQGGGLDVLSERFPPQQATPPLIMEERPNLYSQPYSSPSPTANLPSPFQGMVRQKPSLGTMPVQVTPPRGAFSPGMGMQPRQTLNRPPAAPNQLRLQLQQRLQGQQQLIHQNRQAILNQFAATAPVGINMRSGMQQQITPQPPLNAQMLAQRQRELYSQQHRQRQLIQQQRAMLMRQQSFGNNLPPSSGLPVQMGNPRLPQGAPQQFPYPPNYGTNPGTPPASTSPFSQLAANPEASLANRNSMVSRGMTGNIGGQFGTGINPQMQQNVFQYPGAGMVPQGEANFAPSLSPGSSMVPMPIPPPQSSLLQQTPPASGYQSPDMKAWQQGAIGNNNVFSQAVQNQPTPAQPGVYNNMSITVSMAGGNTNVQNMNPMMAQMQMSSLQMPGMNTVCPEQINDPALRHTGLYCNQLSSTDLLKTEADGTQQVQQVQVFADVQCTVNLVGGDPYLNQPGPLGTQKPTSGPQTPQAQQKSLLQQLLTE

[4] = VP16 transactivation inhibitors, counter-screen for SRC1 inhibitor project, cell-based, luminescence, high throughput (AID 588824; in the data active = inhibition above about 25%); conditions: cell-based VP16 transactivation luciferase luminescence; at 3.6 µM; stronger effect = higher value
[5] = tested on: transactivating tegument protein VP16 (Human herpesvirus 1); experiment: VP16 transactivation reporter inhibitors, counter-screen for SRC2 inhibitor project, cell-based, luminescence, single concentration (AID 652007; in the data active = inhibition above about 36%); conditions: cell-based VP16 transactivation luciferase reporter, at 8.9 µM, stronger effect = higher value
[6] = molecular target: Nuclear receptor coactivator 2 (Homo sapiens) (UniProt Q15596); experiment: SRC2 coactivator transcriptional activity inhibitors, confirmation, cell-based, luminescence, HEK293, triplicate (AID 652008;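 active = mean inhibition above 46.5%, the solvent-only control mean plus 3 SD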;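 also: 0% = DMSO-treated cells and 100% = Gossypol at 36 µM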); conditions: HEK293 GAL4-SRC2 luciferase reporter, at 8.9 µM, stronger effect = higher value
Nuclear receptor coactivator 2 (Homo sapiens), sequence (Q15596 whole entry, looked up, the tested form may be a part): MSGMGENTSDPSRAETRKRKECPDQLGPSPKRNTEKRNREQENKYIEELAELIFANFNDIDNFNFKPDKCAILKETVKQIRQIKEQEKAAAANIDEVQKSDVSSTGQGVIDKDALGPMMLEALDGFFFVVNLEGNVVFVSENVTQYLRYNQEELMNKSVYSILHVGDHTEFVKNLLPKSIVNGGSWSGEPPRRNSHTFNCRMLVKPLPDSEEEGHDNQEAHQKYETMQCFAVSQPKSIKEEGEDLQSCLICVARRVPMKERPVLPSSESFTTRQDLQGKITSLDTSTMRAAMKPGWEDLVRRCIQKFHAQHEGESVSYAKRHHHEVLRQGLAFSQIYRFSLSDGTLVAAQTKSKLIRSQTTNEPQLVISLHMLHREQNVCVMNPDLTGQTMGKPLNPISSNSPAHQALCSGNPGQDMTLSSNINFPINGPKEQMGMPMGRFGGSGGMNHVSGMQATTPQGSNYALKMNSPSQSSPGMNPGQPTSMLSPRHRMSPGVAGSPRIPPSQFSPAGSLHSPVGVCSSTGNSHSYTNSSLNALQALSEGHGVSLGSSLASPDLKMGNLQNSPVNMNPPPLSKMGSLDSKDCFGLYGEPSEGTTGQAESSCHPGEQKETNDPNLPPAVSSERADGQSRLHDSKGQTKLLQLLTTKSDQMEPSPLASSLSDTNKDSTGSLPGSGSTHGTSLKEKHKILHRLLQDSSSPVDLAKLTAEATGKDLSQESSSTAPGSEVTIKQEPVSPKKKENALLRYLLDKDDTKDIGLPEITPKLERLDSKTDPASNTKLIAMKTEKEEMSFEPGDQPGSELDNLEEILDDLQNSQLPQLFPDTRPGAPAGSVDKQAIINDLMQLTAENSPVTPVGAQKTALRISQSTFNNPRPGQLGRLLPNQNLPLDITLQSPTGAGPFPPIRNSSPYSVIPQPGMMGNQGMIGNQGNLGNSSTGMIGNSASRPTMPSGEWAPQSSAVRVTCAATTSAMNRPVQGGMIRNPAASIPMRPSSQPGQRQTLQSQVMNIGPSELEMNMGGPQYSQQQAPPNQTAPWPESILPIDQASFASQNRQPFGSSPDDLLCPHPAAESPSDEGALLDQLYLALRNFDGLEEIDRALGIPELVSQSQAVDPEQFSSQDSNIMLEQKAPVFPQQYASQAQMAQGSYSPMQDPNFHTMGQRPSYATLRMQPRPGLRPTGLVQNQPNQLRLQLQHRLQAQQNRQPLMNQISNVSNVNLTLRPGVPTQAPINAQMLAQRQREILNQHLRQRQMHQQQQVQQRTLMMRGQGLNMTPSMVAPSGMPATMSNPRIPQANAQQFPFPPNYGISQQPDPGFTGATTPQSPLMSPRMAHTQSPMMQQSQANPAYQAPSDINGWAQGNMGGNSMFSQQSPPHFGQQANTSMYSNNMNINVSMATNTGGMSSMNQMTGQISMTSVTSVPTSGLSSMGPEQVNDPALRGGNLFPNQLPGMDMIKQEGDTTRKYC

[7] = StAR promoter reporter inhibitors, counter-screen for LRH-1 inverse agonist project, cell-based, luminescence, high throughput (AID 651611; in the data active = inhibition above about 28%); conditions: StAR promoter luciferase reporter counterscreen, at 3.6 µM, stronger effect = higher value
[8] = molecular target: Nuclear receptor subfamily 5 group A member 2 (Homo sapiens) (UniProt O00482); experiment: LRH-1 (NR5A2) inverse agonists, retest, confirmation, cell-based, luminescence (AID 651613; in the data active = inhibition above about 42%;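 also: HEK293T cells co-transfected with LRH-1 and StAR promoter luciferase reporter; 0% = vehicle wells and 100% = parental cells lacking receptor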); conditions: cell-based LRH-1 luciferase reporter, inverse agonism; at 3.6 µM; stronger effect = higher value
[9] = molecular target: Steroidogenic factor 1 (Homo sapiens) (UniProt Q13285); experiment: SF1 (NR5A1) inverse agonists, counter-screen for LRH-1 inverse agonist project, cell-based, luminescence, high throughput (AID 651614; in the data active = inhibition above about 44%;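 also: cells cotransfected with StAR promoter reporter and SF1 expression vector; 0% = vehicle on cells with receptor and 100% = vehicle on cells lacking receptor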); conditions: cell-based SF1 luciferase reporter, at 3.6 µM, stronger effect = higher value
Steroidogenic factor 1 (Homo sapiens), sequence (Q13285 whole entry, looked up, the tested form may be a part): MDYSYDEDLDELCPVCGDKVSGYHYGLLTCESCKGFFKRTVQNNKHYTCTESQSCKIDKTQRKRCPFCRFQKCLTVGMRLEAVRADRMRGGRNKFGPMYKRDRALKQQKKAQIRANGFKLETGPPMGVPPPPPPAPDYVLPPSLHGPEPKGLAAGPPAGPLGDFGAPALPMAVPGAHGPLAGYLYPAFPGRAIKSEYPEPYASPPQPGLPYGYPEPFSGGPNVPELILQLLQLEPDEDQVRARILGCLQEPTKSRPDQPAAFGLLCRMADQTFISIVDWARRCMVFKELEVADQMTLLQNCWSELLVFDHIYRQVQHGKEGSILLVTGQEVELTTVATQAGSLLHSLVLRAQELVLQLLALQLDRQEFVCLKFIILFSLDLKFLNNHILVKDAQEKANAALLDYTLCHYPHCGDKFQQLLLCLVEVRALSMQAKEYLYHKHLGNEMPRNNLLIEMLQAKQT

[10] = VP16 transactivation reporter inhibitors, counter-screen for LRH-1 inverse agonist project, cell-based, luminescence, high throughput (AID 651615; in the data active = inhibition above about 33%); conditions: Gal4-VP16 luciferase reporter cells, at 3.6 µM, stronger effect = higher value
[11] = Gal4-VP16 luciferase reporter inhibitors, counter-screen for COUP-TFII antagonist project, cell-based, luminescence, HEK293 (AID 687007; in the data active = inhibition above about 13%); conditions: at 8.5 µM, stronger effect = higher value
[12] = molecular target: COUP transcription factor 2 (Homo sapiens) (UniProt P24468); experiment: NR2F2 transcriptional activity inhibitors, confirmation, cell-based, luciferase reporter, HEK293, triplicate (AID 687008;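 active = mean inhibition over three repeats above a set limit taken from the earlier primary screen, cut at about 38% in these data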;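 also: 100% = cells given the luciferase reporter alone without the COUP-TF2 vector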); conditions: HEK293 NGFI-A luciferase reporter, luminescence; at 8.5 µM; stronger effect = higher value
[13] = molecular target: Photoreceptor-specific nuclear receptor (Homo sapiens) (UniProt Q9Y5X4); experiment: NR2E3 agonist confirmation in cells, cell-based, luminescence, CHO-S two-hybrid (AID 624378;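 active = average inhibition above a cutoff equal to the mean inhibition of all tested compounds plus one SD, cut at about 70% in these data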;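 also: 0% = DMSO in NR2E3 cells and 100% = DMSO in cells lacking NR2E3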); conditions: CHO-S mammalian two-hybrid NR2E3-NCOR, luciferase luminescence; at 3.98 µM; stronger effect = higher value
[14] = GAL4-VP16 reporter modulators, confirmation, counter-screen for NR2E3 agonist project, cell-based, luminescence, CHO-S, high throughput (AID 624379;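 active = mean inhibition above a cutoff equal to the average over all tested compounds plus one standard deviation, cut at about 70% in these data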;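 also: 0% = DMSO with VP16-transfected cells and 100% = DMSO with cells lacking VP16; higher means less reporter light so more repression of VP16 activity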); conditions: CHO-S GAL4-VP16 luciferase reporter, at 3.98 µM, stronger effect = higher value

Measured: inhibition

COc1ccc(/C=C2\CC/C(=C\c3ccc(OC)c(OC)c3)C2=O)cc1OC
inactive: [1] 30.9% | [2] 10.7% | [3] 16.2% | [4] 16.9%
active: [5] 41.5% | [6] 77.9%

O=[N+]([O-])c1ccc2ncnc(Nc3ccc4c(c3)OCCO4)c2c1
active: [1] 57.9% | [2] 44.4% | [3] 59.8% | [4] 33.3%
inactive: [5] 3.91% | [6] 28.4%

CC1(Cc2ccc(Cl)cc2)C(=O)Nc2ccc(-c3cccnc3)cc21 (configuration not stated)
active: [1] 73.7% | [2] 49.3% | [3] 59.2% | [4] 52.8% | [6] 53.2%
inactive: [5] 6.39%

CCN(CC)c1ccc(/C=N/Nc2nc(C)cc(=O)[nH]2)c(O)c1
inactive: [5] -39.4% | [6] 29.6%
active: [1] 87.7% | [2] 78.7% | [3] 67.1% | [4] 74.3%

Cc1nc(SCC(=O)Nc2nc3ccccc3s2)c(C#N)c(C)c1C
active: [1] 92.7% | [2] 88.5% | [3] 82.4% | [4] 83.2% | [5] 92.1% | [6] 96.9%

Cc1c(/C(O)=C2/C(=O)C(=O)N(CCN3CCOCC3)C2c2ccco2)cnn1-c1ccccc1 (configuration not stated)
inactive: [1] 23.3% | [2] 5.75% | [3] -20.6% | [4] -37.5% | [5] -7.38% | [6] 39%

Cc1ccc(C(=O)CN2C(=O)c3ccccc3S2(=O)=O)cc1
inactive: [1] 31.6% | [3] -23.7%
active: [2] 48.8% | [4] 41.4% | [5] 65% | [6] 61.9%

O=C(O)C1CC=CCC1C(=O)Nc1ccc2c(c1)OCCO2 (configuration not stated)
inactive: [1] -15.8% | [2] -7.19% | [3] -47.1% | [4] -8.13% | [5] -13.1% | [6] 6.92%

Nc1ccc(-c2nc3c(Cl)cc(N)cc3[nH]2)cc1
inactive: [1] 18.7% | [2] -18.4% | [3] -18.9% | [4] -17.4% | [5] 28.1%
active: [6] 71.7%

CCOc1ccc(/C=C2\SC(=S)N(CCCC(=O)NCCCN3CCOCC3)C2=O)cc1
inactive: [1] 29.9% | [2] 10.6% | [3] 22.1% | [4] 7.63%
active: [5] 59.8% | [6] 90%

CC(/C=C1\SC(=O)N(CCCC(=O)O)C1=O)=C\c1ccccc1
active: [1] 79% | [2] 73.6% | [3] 71.9% | [4] 69.2% | [5] 90.3% | [6] 95.4%

OCCN1CCN(c2ncnc3ccc(Br)cc23)CC1
active: [1] 68.8% | [2] 41.1% | [3] 65.8% | [4] 44.5%
inactive: [5] 2.48% | [6] 36%

c1ccc(CCNc2nc(-c3ccccn3)nc3ccccc23)cc1
active: [2] 41% | [7] 58.5% | [8] 91.9% | [9] 82.7% | [10] 69.1%
inactive: [1] 22.7%

CC(=O)c1c(C)[nH]c(C(=O)OCC(=O)Nc2ccc(Cl)cc2[N+](=O)[O-])c1C
inactive: [1] 9.25% | [7] 22%
active: [2] 38% | [8] 59.6% | [9] 62.2% | [10] 54.5%

CC(=NNC(=S)N1CCCC1)c1ccccn1
active: [1] 54.1% | [2] 64.5% | [4] 66.4%

CN1/C(=C\C(=O)C[n+]2ccc3ccccc3c2)C(C)(C)c2ccccc21
inactive: [1] 24.8%
active: [2] 50.2% | [7] 35.9% | [8] 89.6% | [9] 77.6% | [10] 66.7%

COc1ccc(OC)c2nc3c(C(=O)NCCN(C)C)cccc3nc12
inactive: [1] -25.8%
active: [2] 65% | [7] 53.2% | [8] 77.8% | [9] 70.5% | [10] 75.7%

CC(=O)Nc1ccc(-c2csc(NC(=O)Nc3ccccc3)n2)cc1
inactive: [1] 4.6% | [2] -0.97% | [3] -38.2% | [4] -3.98% | [11] -18.8% | [12] 35.7%

c1cnc2c(c1)ccc1cccnc12
active: [2] 31.6% | [7] 70.5% and 77.1% | [8] 104% | [9] 59.1% and 70.5% | [10] 50.6% and 74.9%
inactive: [1] 42.2%

c1ccc(CNc2nc(-c3ccccn3)nc3ccccc23)cc1
active: [2] 29.9% | [7] 68.7% | [8] 76.8% | [9] 84.3% | [10] 66.5%
inactive: [1] 21.8%

COc1cccc(CNc2nc3cc(-c4cnn(Cc5ccccc5)c4)sc3c(=O)n2C)c1
active: [2] 30.1% | [7] 32.4% | [8] 47.3% | [9] 52% | [10] 46.9%
inactive: [1] 6.76%

COc1ccc(-c2n(Cc3ccccc3)c3ccccc3[n+]2Cc2ccccc2)cc1
active: [1] 64% | [2] 66.2% | [7] 76.3% | [8] 109% | [9] 90.3% | [10] 94.4%

CCOc1ccc(-n2c(-c3ccccc3)c[n+]3c2CCCCC3)cc1
active: [2] 52.4% | [7] 29.9% | [8] 90.5% | [9] 72.3% | [10] 66.2%
inactive: [1] 28.7%

CCc1ccc(N(CC)c2ncnc3nc[nH]c23)cc1
active: [1] 50.1% | [2] 33% | [3] 56.7% | [4] 36.9% | [6] 50.7%
inactive: [5] 4.69% | [11] -1.24% | [12] 17.4%

CC(=O)c1cn(CC(=O)Nc2ccc(C)cc2C)c2ccccc12
inactive: [1] 11.1% | [2] 28.2% | [7] 11.3%
active: [8] 71.5% | [9] 64.5% | [10] 47.4%

O=C(OC12CC3CC(CC(C3)C1)C2)c1ccc(NCc2cc(O)ccc2O)cc1
active: [1] 89.3% | [2] 59.6% | [13] 78.1% | [7] 66.5% | [8] 82.9% | [9] 80.2% | [10] 86% | [5] 95.5% | [6] 96.4% | [11] 79.4% | [12] 103%
inactive: [14] 18.6%

Clc1cccc(CNc2ccn3nc(-c4ccc(OCc5ccccc5)cc4)cc3n2)c1
active: [2] 35.7% | [9] 51% | [10] 56.4%
inactive: [1] -4.23% | [7] 23.4% | [8] 40.9%

O=C(Nc1ccc(S(=O)(=O)Nc2ccccc2)cc1)c1ccc(CN2CCOCC2)cc1
inactive: [1] 9.71% | [7] 21.8%
active: [2] 36% | [8] 56.4% | [9] 57.4% | [10] 57.6%

Cc1cc(C(=O)NC2CCCc3c2cnn3-c2ccc(C)c(C)c2)n(C)n1 (configuration not stated)
active: [2] 52.5% | [7] 33.4% | [8] 62% | [9] 57.4% | [10] 67.1%
inactive: [1] 21.1%

Cc1cc(C(=O)COC(=O)C2CC2)c(C)n1-c1ccc(F)cc1
inactive: [1] 4.63% | [2] 5.67% | [3] -12.9% | [4] -14.9% | [5] 1.88% | [6] 20.3% | [11] -16.4% | [12] 30.3%

CC(C)(C)Nc1nc(-c2ccccn2)nc2ccccc12
inactive: [1] 35% | [14] 49.7%
active: [2] 43.1% | [13] 99.2% | [7] 69.1% | [8] 85.6% | [9] 84.7% | [10] 63.9%

COC(=O)c1ccc(COC(=O)c2[nH]c(C)c(C(C)=O)c2C)o1
inactive: [1] 19.6% | [2] 15.9% | [7] 12.8% | [9] 38.7%
active: [8] 54.4% | [10] 41%

CCCCCc1ccc(OCCCC[n+]2ccccc2)c(CCCCC)c1
inactive: [1] 20.9% | [2] 20.9% | [7] 3.96% | [9] 37.9%
active: [8] 41.8% | [10] 42.3%

O=C(N/N=C\c1ccc([N+](=O)[O-])s1)c1cncc(Br)c1
inactive: [1] 32.5% | [2] 22.9%
active: [7] 57.4% | [8] 79.7% | [9] 72.9% | [10] 56.9%

Cc1ccc2c(c1C)-c1c(ccc(C)c1C)C(=O)C2=O
active: [1] 58% | [2] 34.3% | [7] 64.4% | [8] 72% | [9] 80.5% | [10] 73.8%

O=c1oc2ccccc2cc1-c1cn(-c2ccccc2)c(=S)[nH]1
inactive: [1] 11% | [2] 23.1% | [3] -68.1% | [4] -22.7%
active: [11] 46.9% | [12] 60.8%

CC1(C)CC[C@]2(C(=O)n3ccnc3)CC[C@]3(C)[C@H](C(=O)C=C4[C@@]5(C)C=C(C#N)C(=O)C(C)(C)[C@@H]5CC[C@]43C)[C@@H]2C1
active: [1] 93.8% | [2] 82% | [4] 93.8%

COc1ccc(Nc2ccncc2[N+](=O)[O-])cc1
active: [8] 75.5% | [9] 64.4% | [10] 39.3%
inactive: [1] 41.1% | [2] 27.4% | [7] 13.4%

CC(C)(C)c1ccc(C2CC2C(=O)N/N=C\c2ccc[nH]2)cc1 (configuration not stated)
inactive: [1] 39.8%
active: [2] 81.5% | [7] 80.9% | [8] 105% | [9] 92% | [10] 87.4%

CN(c1ccccc1)S(=O)(=O)c1cccc(C(=O)OCC(=O)Nc2ccc(C(N)=O)cc2)c1
inactive: [1] 6.76% | [2] -5.87% | [7] 16.5% | [8] 1.26% | [9] 10% | [10] -16.3%

Cn1nccc1C(=O)NC1CCCc2c1cnn2-c1ccc(C(C)(C)C)cc1 (configuration not stated)
inactive: [1] 15%
active: [2] 49.3% | [7] 42.5% | [8] 63.5% | [9] 69.7% | [10] 58.2%
